Compound activity: PubChem, National Center for Advancing Translational Sciences (NCATS)
This is a sample that favours compounds with a hit; in the whole collection about 19% have one here.
DT40 TDP1 CPT: DT40-hTDP1 cell growth loss with CPT; chicken DT40 Tdp1-/-;hTDP1 cells + 20 nM CPT, ATP luminescence, 48 h; AID 686979; 420,000 compounds, 12% hits; Potency, µM (top dose mostly 46.2 µM), for the others: at the highest dose activity change, negative = growth inhibition, most hits filed as inhibitors; further: potency means the concentration at half of the fitted maximal effect; nearly all actives have a fitted effect of over 55% in size
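Chicken DT40 Tdp1-/- cells complemented with human TDP1, 400 cells/well, exposed to compounds plus 20 nM camptothecin for at least 48 h at 37 C; viability read as ATP content by CellTiter-Glo luminescence.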
TDP1 cell noCPT: qHTS for Inhibitors of human tyrosyl-DNA phosphodiesterase 1 (TDP1): qHTS in cells in absence of CPT; DT40 Tdp1-/- hTDP1 cells, no CPT, ATP luminescence, 48 h; Potency, µM (series often up to 46.2 µM), inactives show at the top dose activity change, negative = growth inhibition, actives largely listed as inhibitors; 420,000 compounds, 15% hits; AID 686978, 2013; further: potency means the concentration at half of the fitted maximal effect; nearly all actives have a fitted effect of over 55% in size
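No-CPT arm: Tdp1-/-;hTDP1 DT40 cells (400/well) plus compounds, incubated ≥48 hr at 37 °C. Readout CellTiter-Glo luminescence.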
HT1080 IDH1KD tx: HT-1080 IDH1 knockdown cell toxicity (counter line) | AID 686971 | Potency, µM (series often up to 46.1 µM), without a hit: top-dose activity, negative = toxicity, hits mostly cytotoxic | HT-1080 IDH1 knockdown viability, ATP luminescence, 48 h | 360,000 compounds, 2% hits;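 further: potency means the concentration at half of the fitted maximal effect; 0% = DMSO wells and -100% = cell-free medium wells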
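After a 2 h attachment period, IDH1KD HT-1080 cells took pin-transferred compound for 48 h at 37 °C; ATP-based luminescence after 10 min room-temperature reagent incubation reported viability.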
HT1080-NT tox: kills 2HG-producing HT-1080-NT fibrosarcoma cells; HT-1080-NT fibrosarcoma viability, CellTiter-Glo ATP luminescence, 48 h; Potency, µM (top dose mostly 46.1 µM), for inactives: top-dose activity, negative = less viability, most hits filed as cytotoxic; 360,000 compounds, 1.6% hits; AID 686970;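 further: NT is the 2HG producing partner of a matched IDH1 knockdown line; potency means the concentration at half of the fitted maximal effect; 0% = DMSO-treated cells and -100% = media-only wells without cells; nearly all actives have a fitted effect of over 55% in size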
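Compounds were tested in concentration-response format on HT-1080-NT cells for 48 hours at 37 degrees C. Cell viability came from CellTiter-Glo luminescence; curves were classified by r2, response magnitude and activity.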
ELG1 DNA repair: ELG1-dependent DNA repair inhibition; HEK293T ELG1-luciferase reporter, luminescence, 16 h; DNA damage induced by 5-fluorouridine; 330,000 compounds, 2.3% hits; Potency, µM (highest dose often 46.1 µM), for inactives: at the highest dose activity change, negative = inhibition, hits mostly inhibitors; further: potency means the concentration at half of the fitted maximal effect; nearly all actives have a fitted effect of over 55% in size
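Quantitative HTS, concentration-response format. 2,000 cells/well co-treated with 5-fluorouridine and compound, 16 hr in 5% CO2 at 37 °C; ONE-Glo luminescence read after 30 min.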
IL1B secr inh: blocks inflammasome-driven IL-1 beta release | activity change, % at 57.5 µM | 360,000 compounds, 4.7% hits | THP-1 LPS/ATP IL-1B secretion, AlphaLISA, 16 h; active compounds read low; in the data active means activity change below about -50%; inconclusive means mostly about -30% to -49%
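THP-1 cells pretreated 1 hr with compounds (up to 57.5 uM final), then stimulated with LPS (250 ng/mL final) plus ATP (1.25 mM final); secreted IL-1B measured by AlphaLISA after 16 hr, decreased signal indicating inhibition.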
* marks the source's active call; other numbers are inactive results; ? = inconclusive; / = not tested or not shown; [ ] = remark or other dose. Unless noted, the call rests on the fitted dose curve; in most records, active means well fitted curve in the direction sought with a large enough effect; inconclusive means small, poorly fitted or top-dose-only effect, or another doubt; inactive means no such curve, though single readings can be large; an effect the other way counts as inactive or inconclusive. Unless noted, on the % scale 0 is the no-effect control and ±100 the full control effect.

SMILES	DT40 TDP1 CPT	TDP1 cell noCPT	HT1080 IDH1KD tx	HT1080-NT tox	ELG1 DNA repair	IL1B secr inh
COc1ccc(NC(=O)C(c2ccccc2)n2c(=O)c(-c3ccco3)nc3ccccc32)cc1 (stereo unspecified)	10µM*	9.2µM*	-28%	-16%	/	-9
O=C1Nc2ccc(Cl)cc2[C@@](C#CC2CC2)(C(F)(F)F)O1	?	17µM*	/	/	/	/
COc1ccc(C(=O)N(C)CCOc2ccc(Cl)cc2)cc1S(=O)(=O)N1CCCC1	?	?	-11%	3%	/	-21
Cc1cc(=O)oc2cc(OCC3CC(c4ccc(N(C)C)cc4)=NO3)ccc12 (stereo unspecified)	-19%	-20%	-6%	0%	17%	50
Nc1c(NC/C=C\COc2cc(CN3CCCCC3)ccn2)c(=O)c1=O	-10%	-18%	/	/	/	/
COCCNC(=O)CSc1nc(-c2ccc(C)cc2)nc2c1c(=O)n(C)c(=O)n2C	-15%	-2%	/	/	/	/
Cc1ccc(C)c(NC(=O)Cn2c(=O)n(Cc3cccs3)c(=O)c3cccnc32)c1	18µM*	13µM*	/	/	/	/
CC1(C)CNC(=O)CC(C)(C)N1	-10%	23%	17%	7%	-7%	19
CCC(Sc1nncn2c1cc1sccc12)C(=O)Nc1cccc(OC)c1 (stereo unspecified)	?	23µM*	/	/	/	/
Cc1oncc1C(=O)Nc1ccc(C(F)(F)F)cc1	7.3µM*	9.2µM*	?	?	?	-24
O=C1c2c(-c3ccc(Br)cc3)noc2CCN1Cc1cn(C2CCCC2)nn1	?	?	?	-21%	/	-17
Cc1cc(C)cc(N2C(=O)CSC23C(=O)N(CC(N)=O)c2ccccc23)c1 (stereo unspecified)	4%	11%	/	/	/	/
C/C=C(\C)C(=O)NCCN1C2=NC[C@H](C(C)C)N2C[C@H]1Cc1ccc(O)cc1	0%	-5%	-3%	0%	9%	26
COc1ccc(N(CC(=O)NCc2ccc(C)cc2)S(=O)(=O)c2c(C)[nH]c(=O)[nH]c2=O)cc1	-4%	3%	10%	12%	15%	9
Cc1ccc(CNC(=O)C(=O)NCC(c2cccnc2)N2CCN(c3ccccc3F)CC2)cc1 (stereo unspecified)	13µM*	5.8µM*	/	/	/	/
Cn1c(=O)c(C(=O)NNC(=O)c2ccc(Br)cc2)c(O)c2ccccc21	?	18µM*	15µM*	21µM*	?	24
O=C(NCC1CC1)C1(C(F)(F)F)CC(CCCO)CCCO1 (stereo unspecified)	-4%	5%	13%	0%	/	17
O=C(NC1CCCCC1)C(c1ccc(O)cc1)N(C(=O)c1cnccn1)c1cccc(F)c1 (stereo unspecified)	-5%	-21%	4%	11%	0%	3
CN(Cc1ccccc1)C(=O)CSc1c2c(nc3ccc(Cl)cc13)CCCC2	?	16µM*	/	/	/	/
COc1ccccc1C(=O)Nc1cccc(C(=O)OCc2cc(=O)n3nc(C4CC4)sc3n2)c1	0%	?	/	/	/	/
CCOC(=O)C1C(=O)Oc2ccc3ccccc3c2C1C1CCOC1=O (stereo unspecified)	?	15µM*	3%	-1%	10%	16
COc1cc(NC(=O)C2CC(c3c(F)cccc3Cl)=NO2)cc(OC)c1OC (stereo unspecified)	?	10µM*	-10%	-8%	?	-16
CCOC(=O)c1[nH]c(C)c(C(=O)OCC(=O)N(Cc2ccccc2)C(C)C)c1C	?	15µM*	-16%	-14%	?	?
CCOc1ccc(S(=O)(=O)N2CC(=O)Nc3ccccc32)cc1C#N	-15%	-5%	6%	6%	-27%	5
CC(CC(=O)NCc1ccc(Cl)cc1)c1ccccc1 (stereo unspecified)	3%	-11%	8%	9%	2%	14
SMILES	DT40 TDP1 CPT	TDP1 cell noCPT	HT1080 IDH1KD tx	HT1080-NT tox	ELG1 DNA repair	IL1B secr inh
COc1cc2c(NC3CCN(C)CC3)nc(N3CCCN(C)CC3)nc2cc1OCCCCN(C)C	-25%	?	/	/	/	/
Cc1c(NC(=O)CN2CCN(c3ccc(F)cc3)CC2)c(=O)n(-c2ccccc2)n1C	1%	-4%	12%	13%	6%	0
COCCNC(=O)c1cc(Sc2nnc(C)s2)nc2ccccc12	/	/	/	/	-2%	/
Clc1ccc(-c2nc3cnccn3c2NC2CCCC2)cc1	?	26µM*	-7%	-2%	-10%	27
O=C(Cn1c(=O)n(-c2cccc(Cl)c2)c(=O)c2sc3ccccc3c21)N1CCCC1	?	15µM*	/	/	/	/
Cc1ccc(OCCCc2c(C)n[nH]c2C)cc1	?	16µM*	-22%	-15%	?	-16
O=C(Cn1nc(-c2cccc(Cl)c2)ccc1=O)NCC1COCCO1 (stereo unspecified)	9%	-17%	14%	22%	4%	-19
CCC(CC)COC(=O)C1=C(C)NC(=O)NC1c1ccc2c(c1)OCO2 (stereo unspecified)	-12%	?	?	-27%	-17%	-79*
Cc1c(C#N)c(O)n(C)c(=O)c1N=Nc1ccc(S(N)(=O)=O)cc1	?	13µM*	-1%	-2%	-13%	-19
CSc1ccc(/C=C/C(=O)c2ccc(O)cc2)cc1	18µM*	-84%	?	?	?	-79*
COc1cccc(Nc2c3c(nc4nncn24)CCC3)c1	-21%	-28%	/	/	/	/
CN(C)c1ccc(C(CNC(=O)Cc2cccc3ccccc23)N(C)C)cc1 (stereo unspecified)	-45%	?	-8%	-12%	?	-27
COc1ccccc1N1CCN(CCCCN2C(=O)C3CCCCN3C2=O)CC1 (stereo unspecified)	26µM*	?	-19%	-25%	-26%	21
COc1cc(/C=C/C(=O)OCC(=O)N2CCCC2)cc(OC)c1OC	14%	5%	7%	3%	?	-7
